Consider 1 compound from ChEMBL document CHEMBL1961873, “Compounds: GSK PKIS; Assays: Nanosyn kinase panel” (2012).

In experiment [1] the target is Sphingosine kinase 1 (Homo sapiens) (UniProt Q9NYA1). Particulars: at 1 µM.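 Further: mean SPHK1 inhibition value reported from the GSK PKIS kinase panel screen.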
Experiment [2] has as its target T1, Sphingosine kinase 2 (Homo sapiens) (UniProt Q9NRA0).
T1 sequence (whole entry): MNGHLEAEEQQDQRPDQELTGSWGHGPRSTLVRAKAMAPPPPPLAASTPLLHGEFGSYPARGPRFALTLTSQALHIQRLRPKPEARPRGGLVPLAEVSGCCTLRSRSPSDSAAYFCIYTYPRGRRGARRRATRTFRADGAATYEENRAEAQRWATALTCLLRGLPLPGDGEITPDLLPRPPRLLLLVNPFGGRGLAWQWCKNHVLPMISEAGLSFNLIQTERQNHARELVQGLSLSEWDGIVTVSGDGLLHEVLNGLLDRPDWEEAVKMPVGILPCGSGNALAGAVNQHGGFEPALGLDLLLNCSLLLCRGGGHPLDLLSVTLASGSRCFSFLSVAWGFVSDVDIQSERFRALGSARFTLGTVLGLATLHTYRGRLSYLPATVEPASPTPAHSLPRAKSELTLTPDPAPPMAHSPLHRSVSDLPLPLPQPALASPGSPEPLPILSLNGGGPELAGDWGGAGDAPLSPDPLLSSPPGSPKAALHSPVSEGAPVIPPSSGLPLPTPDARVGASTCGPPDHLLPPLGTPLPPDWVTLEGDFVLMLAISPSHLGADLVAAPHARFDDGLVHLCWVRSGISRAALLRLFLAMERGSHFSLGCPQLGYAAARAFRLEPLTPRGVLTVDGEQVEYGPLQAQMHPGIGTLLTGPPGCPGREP
Particulars: at 0.1 µM.

Experiment [3] addresses T1, Sphingosine kinase 2 (Homo sapiens). The settings on record: at 1 µM.
Experiment [4] concerns the target Casein kinase II subunit alpha (Homo sapiens) (UniProt P68400). The settings on record: at 0.1 µM.
Experiment [5] shares this target. Particulars: at 1 µM.
Experiment [6] has as its target T2, Inhibitor of nuclear factor kappa-B kinase subunit alpha (Homo sapiens) (UniProt O15111).
T2 sequence (whole entry): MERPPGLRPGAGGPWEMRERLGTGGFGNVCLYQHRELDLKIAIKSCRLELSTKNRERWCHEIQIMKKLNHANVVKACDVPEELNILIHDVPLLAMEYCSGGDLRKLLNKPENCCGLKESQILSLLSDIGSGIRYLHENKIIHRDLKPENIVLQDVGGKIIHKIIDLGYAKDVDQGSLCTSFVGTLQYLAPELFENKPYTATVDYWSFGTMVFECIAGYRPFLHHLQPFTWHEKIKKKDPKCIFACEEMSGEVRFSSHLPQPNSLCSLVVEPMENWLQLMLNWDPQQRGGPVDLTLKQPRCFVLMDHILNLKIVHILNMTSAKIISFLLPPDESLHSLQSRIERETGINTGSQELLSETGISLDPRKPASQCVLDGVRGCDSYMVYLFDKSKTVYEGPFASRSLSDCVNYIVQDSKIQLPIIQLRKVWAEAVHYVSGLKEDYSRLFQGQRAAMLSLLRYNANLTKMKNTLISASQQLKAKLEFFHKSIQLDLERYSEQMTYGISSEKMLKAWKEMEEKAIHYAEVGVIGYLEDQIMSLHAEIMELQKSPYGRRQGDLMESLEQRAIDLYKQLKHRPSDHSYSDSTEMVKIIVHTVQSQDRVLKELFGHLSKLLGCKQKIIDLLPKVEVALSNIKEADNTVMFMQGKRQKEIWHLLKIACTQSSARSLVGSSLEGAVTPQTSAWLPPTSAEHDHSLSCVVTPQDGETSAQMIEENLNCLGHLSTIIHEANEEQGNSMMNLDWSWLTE
Particulars: at 0.1 µM.

The target in experiment [7] is T2, Inhibitor of nuclear factor kappa-B kinase subunit alpha (Homo sapiens). The settings on record: at 1 µM.
Experiment [8] concerns the target T3, Inhibitor of nuclear factor kappa-B kinase subunit beta (Homo sapiens) (UniProt O14920).
T3 sequence (whole entry): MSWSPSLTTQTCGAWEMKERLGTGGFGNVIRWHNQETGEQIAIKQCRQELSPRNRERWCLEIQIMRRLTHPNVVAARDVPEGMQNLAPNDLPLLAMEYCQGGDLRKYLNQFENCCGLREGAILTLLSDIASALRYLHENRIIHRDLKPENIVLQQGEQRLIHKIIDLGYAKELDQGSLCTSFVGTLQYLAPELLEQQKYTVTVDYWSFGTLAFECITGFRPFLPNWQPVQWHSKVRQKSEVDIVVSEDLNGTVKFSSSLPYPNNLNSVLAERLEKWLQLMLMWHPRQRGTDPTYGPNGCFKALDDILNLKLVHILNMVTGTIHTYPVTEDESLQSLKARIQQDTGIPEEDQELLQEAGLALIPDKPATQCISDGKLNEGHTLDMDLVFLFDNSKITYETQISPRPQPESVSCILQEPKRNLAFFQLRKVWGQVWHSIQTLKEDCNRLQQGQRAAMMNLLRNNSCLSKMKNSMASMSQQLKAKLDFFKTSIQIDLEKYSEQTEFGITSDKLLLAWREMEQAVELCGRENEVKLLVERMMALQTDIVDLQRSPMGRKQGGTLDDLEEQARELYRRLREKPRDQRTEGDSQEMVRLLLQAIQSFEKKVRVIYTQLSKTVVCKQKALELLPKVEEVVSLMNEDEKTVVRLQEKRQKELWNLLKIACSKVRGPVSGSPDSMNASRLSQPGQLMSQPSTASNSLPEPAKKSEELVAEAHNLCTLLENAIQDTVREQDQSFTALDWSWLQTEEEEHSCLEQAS
Particulars: at 0.1 µM.

The target of experiment [9] is T3, Inhibitor of nuclear factor kappa-B kinase subunit beta (Homo sapiens). Particulars: at 1 µM.
Experiment [10] has as its target T4, Inhibitor of nuclear factor kappa-B kinase subunit epsilon (Homo sapiens) (UniProt Q14164).
T4 sequence (whole entry): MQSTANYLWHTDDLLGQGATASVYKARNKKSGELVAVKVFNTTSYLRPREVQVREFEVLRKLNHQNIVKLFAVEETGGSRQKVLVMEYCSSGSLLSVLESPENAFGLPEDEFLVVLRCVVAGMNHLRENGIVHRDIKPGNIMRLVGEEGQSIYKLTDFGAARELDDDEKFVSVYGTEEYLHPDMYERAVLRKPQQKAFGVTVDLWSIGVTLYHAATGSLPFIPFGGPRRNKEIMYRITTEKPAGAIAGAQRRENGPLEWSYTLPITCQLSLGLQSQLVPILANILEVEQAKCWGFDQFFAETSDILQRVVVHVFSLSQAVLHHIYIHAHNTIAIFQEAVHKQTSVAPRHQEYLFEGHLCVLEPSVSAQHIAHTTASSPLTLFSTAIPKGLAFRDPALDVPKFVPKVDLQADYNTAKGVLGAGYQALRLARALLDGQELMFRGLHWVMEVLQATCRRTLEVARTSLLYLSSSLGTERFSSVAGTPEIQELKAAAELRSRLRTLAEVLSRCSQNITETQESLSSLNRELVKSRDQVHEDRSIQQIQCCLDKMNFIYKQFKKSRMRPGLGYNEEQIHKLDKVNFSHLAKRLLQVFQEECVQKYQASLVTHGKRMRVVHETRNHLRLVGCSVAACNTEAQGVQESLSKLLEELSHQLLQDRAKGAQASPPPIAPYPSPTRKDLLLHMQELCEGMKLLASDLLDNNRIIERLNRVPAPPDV
Particulars: at 0.1 µM.

Experiment [11] concerns the target T4, Inhibitor of nuclear factor kappa-B kinase subunit epsilon (Homo sapiens). The settings on record: at 1 µM.
Experiment [12] deals with T5, Serine/threonine-protein kinase Nek1 (Homo sapiens) (UniProt Q96PY6).
T5 sequence (whole entry): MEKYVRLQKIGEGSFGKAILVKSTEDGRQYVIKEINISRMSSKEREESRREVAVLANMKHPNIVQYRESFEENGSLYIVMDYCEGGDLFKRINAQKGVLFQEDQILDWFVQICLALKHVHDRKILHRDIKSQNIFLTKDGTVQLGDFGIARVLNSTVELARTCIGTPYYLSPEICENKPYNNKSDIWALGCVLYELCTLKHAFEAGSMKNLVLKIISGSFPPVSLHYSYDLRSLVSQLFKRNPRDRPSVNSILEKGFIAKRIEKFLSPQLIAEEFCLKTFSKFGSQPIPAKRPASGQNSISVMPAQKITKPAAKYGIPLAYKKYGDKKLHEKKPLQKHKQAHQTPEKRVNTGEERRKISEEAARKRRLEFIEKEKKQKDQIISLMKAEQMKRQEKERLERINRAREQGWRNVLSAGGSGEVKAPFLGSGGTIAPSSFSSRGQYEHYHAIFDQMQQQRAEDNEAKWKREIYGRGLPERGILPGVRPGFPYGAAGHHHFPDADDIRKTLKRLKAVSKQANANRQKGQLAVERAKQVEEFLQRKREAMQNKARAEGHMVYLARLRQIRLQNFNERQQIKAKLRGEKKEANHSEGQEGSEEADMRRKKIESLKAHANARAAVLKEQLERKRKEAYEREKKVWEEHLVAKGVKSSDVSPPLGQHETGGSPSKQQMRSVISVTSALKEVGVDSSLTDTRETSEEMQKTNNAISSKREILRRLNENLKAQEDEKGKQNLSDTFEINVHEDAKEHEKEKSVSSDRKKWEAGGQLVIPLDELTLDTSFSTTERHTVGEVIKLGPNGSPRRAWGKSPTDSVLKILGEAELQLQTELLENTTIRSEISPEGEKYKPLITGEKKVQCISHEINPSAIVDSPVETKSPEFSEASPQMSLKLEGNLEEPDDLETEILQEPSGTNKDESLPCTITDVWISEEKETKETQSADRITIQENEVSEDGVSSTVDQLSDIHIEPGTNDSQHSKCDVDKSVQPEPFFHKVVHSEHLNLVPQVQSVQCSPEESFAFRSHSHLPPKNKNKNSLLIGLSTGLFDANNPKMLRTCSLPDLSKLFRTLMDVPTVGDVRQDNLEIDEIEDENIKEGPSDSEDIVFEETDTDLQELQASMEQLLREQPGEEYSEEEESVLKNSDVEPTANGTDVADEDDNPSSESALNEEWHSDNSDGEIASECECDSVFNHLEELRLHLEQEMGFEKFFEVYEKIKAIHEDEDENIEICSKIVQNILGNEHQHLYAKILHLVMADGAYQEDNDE
The settings on record: at 0.1 µM.

Experiment [13] deals with T5, Serine/threonine-protein kinase Nek1 (Homo sapiens). The settings on record: at 1 µM.
The target in experiment [14] is T6, Serine/threonine-protein kinase Nek2 (Homo sapiens) (UniProt P51955).
T6 sequence (whole entry): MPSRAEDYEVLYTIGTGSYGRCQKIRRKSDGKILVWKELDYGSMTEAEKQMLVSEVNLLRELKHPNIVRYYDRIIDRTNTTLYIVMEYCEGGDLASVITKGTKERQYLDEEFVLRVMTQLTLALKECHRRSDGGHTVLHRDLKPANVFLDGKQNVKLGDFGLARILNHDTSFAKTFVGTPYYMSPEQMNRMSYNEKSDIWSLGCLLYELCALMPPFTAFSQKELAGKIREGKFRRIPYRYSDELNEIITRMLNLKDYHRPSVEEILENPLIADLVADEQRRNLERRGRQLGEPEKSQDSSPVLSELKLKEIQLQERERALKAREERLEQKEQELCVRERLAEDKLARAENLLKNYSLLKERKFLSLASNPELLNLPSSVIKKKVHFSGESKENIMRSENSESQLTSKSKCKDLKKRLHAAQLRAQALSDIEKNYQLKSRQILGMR
The settings on record: at 0.1 µM.

The target of experiment [15] is T6, Serine/threonine-protein kinase Nek2 (Homo sapiens). The settings on record: at 1 µM.
For experiment [16], the target named is Serine/threonine-protein kinase Nek6 (Homo sapiens) (UniProt Q9HC98). Particulars: at 0.1 µM.
Experiment [17] shares this target. Particulars: at 1 µM.
The target of experiment [18] is Serine/threonine-protein kinase Nek7 (Homo sapiens) (UniProt Q8TDX7). The settings on record: at 0.1 µM.
Experiment [19] shares this target. Particulars: at 1 µM.
For experiment [20], the target named is T7, Serine/threonine-protein kinase Nek9 (Homo sapiens) (UniProt Q8TD19).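 Further: reported value is the mean percent inhibition of NEK9.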
T7 sequence (whole entry): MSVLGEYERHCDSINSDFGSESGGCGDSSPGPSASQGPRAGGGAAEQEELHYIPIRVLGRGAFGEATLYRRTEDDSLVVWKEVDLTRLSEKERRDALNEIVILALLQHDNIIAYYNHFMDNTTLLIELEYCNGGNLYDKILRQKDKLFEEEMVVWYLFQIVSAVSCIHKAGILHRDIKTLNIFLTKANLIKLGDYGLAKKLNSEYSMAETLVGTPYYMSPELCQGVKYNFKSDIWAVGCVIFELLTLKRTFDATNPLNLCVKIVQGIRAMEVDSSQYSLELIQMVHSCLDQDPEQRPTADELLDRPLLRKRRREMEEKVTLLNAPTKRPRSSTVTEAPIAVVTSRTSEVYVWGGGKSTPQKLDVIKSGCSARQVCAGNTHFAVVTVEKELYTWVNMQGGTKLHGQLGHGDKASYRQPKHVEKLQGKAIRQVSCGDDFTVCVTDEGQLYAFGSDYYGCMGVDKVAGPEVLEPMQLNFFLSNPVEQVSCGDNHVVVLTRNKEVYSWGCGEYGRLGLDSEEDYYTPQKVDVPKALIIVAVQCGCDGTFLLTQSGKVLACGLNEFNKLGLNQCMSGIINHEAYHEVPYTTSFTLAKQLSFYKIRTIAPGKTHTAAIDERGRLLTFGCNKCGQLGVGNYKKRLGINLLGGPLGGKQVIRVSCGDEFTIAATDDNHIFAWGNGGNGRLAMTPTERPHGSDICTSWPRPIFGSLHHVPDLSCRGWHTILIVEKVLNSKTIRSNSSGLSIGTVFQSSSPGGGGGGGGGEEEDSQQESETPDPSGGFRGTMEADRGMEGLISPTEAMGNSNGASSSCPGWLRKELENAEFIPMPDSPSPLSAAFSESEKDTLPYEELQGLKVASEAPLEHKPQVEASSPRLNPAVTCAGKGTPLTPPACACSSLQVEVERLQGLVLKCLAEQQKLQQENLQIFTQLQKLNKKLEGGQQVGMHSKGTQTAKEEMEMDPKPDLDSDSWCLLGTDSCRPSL
The settings on record: at 0.1 µM.

Casein kinase II subunit alpha (Homo sapiens), sequence (P68400 whole entry, looked up): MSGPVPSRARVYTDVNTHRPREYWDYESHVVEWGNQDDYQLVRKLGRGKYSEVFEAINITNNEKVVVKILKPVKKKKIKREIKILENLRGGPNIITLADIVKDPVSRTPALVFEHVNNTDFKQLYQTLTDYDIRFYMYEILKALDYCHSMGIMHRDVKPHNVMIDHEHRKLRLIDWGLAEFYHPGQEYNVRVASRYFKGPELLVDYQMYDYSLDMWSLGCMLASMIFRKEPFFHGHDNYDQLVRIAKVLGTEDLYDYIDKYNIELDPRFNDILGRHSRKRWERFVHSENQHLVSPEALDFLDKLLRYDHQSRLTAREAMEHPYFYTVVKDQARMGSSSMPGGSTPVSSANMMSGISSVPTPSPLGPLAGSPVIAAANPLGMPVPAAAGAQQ
Serine/threonine-protein kinase Nek6 (Homo sapiens), sequence (Q9HC98 whole entry): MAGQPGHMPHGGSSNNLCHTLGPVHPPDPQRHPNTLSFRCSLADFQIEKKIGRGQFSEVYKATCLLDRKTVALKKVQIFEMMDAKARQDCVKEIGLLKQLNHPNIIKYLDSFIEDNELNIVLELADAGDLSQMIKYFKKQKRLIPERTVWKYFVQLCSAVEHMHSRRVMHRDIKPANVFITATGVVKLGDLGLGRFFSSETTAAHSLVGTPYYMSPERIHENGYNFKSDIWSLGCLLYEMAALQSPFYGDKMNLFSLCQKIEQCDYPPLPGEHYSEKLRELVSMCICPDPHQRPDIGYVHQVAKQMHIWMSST
Serine/threonine-protein kinase Nek7 (Homo sapiens), sequence (Q8TDX7 whole entry, looked up): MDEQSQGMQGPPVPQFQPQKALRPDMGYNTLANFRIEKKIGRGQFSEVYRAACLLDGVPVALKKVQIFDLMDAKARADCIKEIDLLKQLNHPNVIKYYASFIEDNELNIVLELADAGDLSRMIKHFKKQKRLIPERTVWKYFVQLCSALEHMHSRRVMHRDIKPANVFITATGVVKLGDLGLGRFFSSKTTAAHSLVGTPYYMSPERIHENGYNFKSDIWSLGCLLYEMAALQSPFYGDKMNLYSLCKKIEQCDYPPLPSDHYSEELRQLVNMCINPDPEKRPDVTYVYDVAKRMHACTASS
Sphingosine kinase 1 (Homo sapiens), sequence (Q9NYA1 whole entry): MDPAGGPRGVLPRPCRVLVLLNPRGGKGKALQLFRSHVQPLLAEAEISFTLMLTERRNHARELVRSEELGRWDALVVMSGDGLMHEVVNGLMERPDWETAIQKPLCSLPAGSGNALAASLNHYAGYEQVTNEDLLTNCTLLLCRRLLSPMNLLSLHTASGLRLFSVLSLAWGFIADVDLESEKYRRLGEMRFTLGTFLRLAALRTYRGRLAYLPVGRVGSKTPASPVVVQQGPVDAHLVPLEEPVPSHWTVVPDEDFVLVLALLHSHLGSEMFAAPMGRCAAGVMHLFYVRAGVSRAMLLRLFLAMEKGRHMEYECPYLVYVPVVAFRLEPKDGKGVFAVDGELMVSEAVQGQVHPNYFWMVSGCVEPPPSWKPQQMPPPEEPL

For orientation: inhibition means the change of the read-out against control, counted positive when it falls. In the case of `CS(=O)(=O)Nc1ccc(-c2ccc3c(NC(=O)C4CC4)n[nH]c3c2)cc1`, the inhibition was -3.21% in experiment [1]; 1.2% in experiment [2]; 0% in [3]; 2.09% in [4]; 0.41% in experiment [5]; 6.65% in experiment [6]. For the same compound, the inhibition is -3.42% in experiment [7]; 3.69% in experiment [8]; 1.2% in experiment [9]; -0.23% in [10]; 2.67% in [11]; 1.54% in experiment [12]. Moreover, the inhibition in [13] was -3.13%; in [14] it was 4.81%; in experiment [15] it was 3.7%; in experiment [16], 1.17%; in experiment [17], -2.29%; in experiment [18], 4.35%. The inhibition in [19] was 2.55%; in [20], 2.89%.
